Experimental findings from PubChem BioAssay (NCATS) are described below.

The other results are listed elsewhere or left out. Results filed as inconclusive are left out. A number with no mark means an inactive call. Calls of active or inactive are those of the source. Calls come from the whole dose curve.
% is set by controls: 0 for no effect and ±100 for the full control effect; potency is the fitted concentration of half-maximal effect.

Sequence of Polyprotein P1234 (Chikungunya virus (strain S27-African prototype)) (Q8JUX6 whole entry, looked up): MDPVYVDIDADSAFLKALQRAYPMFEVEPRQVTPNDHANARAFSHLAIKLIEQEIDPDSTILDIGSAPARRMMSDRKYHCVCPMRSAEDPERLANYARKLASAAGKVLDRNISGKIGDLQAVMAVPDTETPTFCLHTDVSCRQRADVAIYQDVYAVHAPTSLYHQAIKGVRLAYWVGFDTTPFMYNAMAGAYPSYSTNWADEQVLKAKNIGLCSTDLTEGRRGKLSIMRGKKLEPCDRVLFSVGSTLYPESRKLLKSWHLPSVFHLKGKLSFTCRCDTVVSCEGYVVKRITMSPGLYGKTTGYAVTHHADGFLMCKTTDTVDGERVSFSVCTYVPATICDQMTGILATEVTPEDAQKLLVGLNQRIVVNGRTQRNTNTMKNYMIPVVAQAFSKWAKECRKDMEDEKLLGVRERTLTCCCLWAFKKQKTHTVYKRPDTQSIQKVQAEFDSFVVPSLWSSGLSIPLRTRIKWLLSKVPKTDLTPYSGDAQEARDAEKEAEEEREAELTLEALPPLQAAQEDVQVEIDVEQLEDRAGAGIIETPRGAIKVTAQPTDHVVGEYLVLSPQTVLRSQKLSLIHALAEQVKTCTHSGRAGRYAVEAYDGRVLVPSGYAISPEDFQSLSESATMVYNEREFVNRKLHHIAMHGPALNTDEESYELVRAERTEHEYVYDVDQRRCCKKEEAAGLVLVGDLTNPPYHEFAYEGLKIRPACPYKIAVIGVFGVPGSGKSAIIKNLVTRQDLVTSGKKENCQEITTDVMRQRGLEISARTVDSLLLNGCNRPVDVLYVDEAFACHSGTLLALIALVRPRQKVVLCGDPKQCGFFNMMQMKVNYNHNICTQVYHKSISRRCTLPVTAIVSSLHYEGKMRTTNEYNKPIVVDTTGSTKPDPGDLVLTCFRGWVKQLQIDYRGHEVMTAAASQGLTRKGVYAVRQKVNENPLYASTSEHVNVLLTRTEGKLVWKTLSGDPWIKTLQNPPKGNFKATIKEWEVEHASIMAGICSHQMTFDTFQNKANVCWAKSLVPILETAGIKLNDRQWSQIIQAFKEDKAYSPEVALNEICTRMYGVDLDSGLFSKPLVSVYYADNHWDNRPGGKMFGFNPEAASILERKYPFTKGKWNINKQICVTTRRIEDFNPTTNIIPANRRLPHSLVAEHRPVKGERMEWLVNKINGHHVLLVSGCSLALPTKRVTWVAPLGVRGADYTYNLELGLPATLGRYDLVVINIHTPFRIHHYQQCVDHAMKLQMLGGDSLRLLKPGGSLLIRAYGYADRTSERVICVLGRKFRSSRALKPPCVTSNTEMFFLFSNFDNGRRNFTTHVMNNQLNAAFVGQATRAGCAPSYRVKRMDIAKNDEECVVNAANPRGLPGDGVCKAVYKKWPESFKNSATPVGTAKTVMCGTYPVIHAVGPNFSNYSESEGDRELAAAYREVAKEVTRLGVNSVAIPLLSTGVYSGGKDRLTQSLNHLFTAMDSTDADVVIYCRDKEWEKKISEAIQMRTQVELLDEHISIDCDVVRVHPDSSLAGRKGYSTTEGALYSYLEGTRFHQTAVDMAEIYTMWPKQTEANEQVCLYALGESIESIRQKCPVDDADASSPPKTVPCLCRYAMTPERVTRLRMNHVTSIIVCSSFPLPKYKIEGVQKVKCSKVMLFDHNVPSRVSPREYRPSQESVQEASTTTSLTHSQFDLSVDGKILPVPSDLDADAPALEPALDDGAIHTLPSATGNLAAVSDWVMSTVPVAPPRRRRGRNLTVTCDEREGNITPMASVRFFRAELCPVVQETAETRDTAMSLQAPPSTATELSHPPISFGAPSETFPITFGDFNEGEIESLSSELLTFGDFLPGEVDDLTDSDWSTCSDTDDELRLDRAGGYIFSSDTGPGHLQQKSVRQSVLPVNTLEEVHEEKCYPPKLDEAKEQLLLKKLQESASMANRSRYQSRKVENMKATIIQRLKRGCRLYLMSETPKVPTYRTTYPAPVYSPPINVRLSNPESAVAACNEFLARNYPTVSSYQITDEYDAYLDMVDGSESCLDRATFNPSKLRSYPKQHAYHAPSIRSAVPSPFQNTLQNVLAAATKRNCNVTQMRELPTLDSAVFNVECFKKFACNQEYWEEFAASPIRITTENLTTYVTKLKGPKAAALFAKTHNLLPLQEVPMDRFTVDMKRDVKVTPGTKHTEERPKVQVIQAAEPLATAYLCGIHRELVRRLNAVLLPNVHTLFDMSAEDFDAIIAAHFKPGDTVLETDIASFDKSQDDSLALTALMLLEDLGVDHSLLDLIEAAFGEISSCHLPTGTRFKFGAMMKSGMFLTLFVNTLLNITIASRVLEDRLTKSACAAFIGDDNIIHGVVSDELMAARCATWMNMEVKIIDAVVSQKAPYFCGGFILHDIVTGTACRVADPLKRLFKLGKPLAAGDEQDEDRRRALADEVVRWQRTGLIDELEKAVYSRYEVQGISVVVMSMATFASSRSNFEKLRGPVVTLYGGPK

The experiment addresses Polyprotein P1234 (Chikungunya virus (strain S27-African prototype)) (UniProt Q8JUX6). The experiment in a line: Selectivity profile for inhibitors of NSP2Pro chikungunya virus (CHIKV): Full length NSP2 enzyme counterscreen (CHIKV-NSP2) (AID 1964101). Note: nearly all actives have a fitted effect of over 65% in size. The following applies: Full-length CHIKV NSP2 protease enzymatic counterscreen; series mostly up to 50.7 µM; activity change, negative = inhibition: at the top concentration. The source says: PI: Natalia J. Martinez Ph.D.
National Center for Advancing Translational Sciences (NCATS),
National Institute of Health (NIH), Rockville, Maryland
Chikungunya virus (CHIKV) is a mosquito-borne RNA virus that has emerged as one of the most important global arboviral threats in the last decade. Although the first CHIKV vaccine has recently been FDA approved for use in healthy adults at increased risk, to date, there are no available antiviral drugs for CHIKV infection. CHIKV nsP2 protease plays a crucial role in the processing of the viral polypeptide precursor to release enzymes required for viral replication, thus making it a promising drug target for antiviral discovery. Here, we established a high-throughput pipeline to identify small molecule inhibitors of nsP2 proteolytic activity. The pipeline is composed of a suite of 1,536-well in vitro assays to support quantitative high-throughput (qHTS) screening campaigns. Specifically, we developed a fluorescence resonance energy transfer (FRET)-based assay using a fluorogenic peptide substrate encompassing an endogenous cleavage site and purified recombinant protease domain (nsP2pro). Using this assay, we interrogated ~37,000 small molecules, including those in drug repurposing libraries as well as chemically diverse and medicinal chemistry-friendly compounds. Hits were selected for follow-up validation against full-length nsP2 and an additional peptide. FRET-based 1,536-well assays for papain, hepatitis C virus NS3-4A, and human furin proteases were implemented to characterize compound selectivity. […] Novel compounds were identified to be potential nsP2 inhibitors and molecular docking analyses were performed to explain the binding mode of selected hits. In vitro antiviral activity was evaluated for a subset of compounds using a high-throughput CHIKV infection assay. To our knowledge, the pipeline presented here is unprecedented for CHIKV antiviral discovery research.
PROTOCOL TABLE (as described by Inglese J, Shamu CE and Guy RK. 2007)
SEQUENCE No. (e.g., 1, 2, 3, etc.); […] (e.g., Cells, Incubation, Reagent, etc.); VALUE; DESCRIPTION.
1; Control / Compound; 20 nL; Echo 655 acoustic dispenser, Greiner 1536-well solid bottom black plate.
2; Enzyme; 4 uL; BioRAPTR FRD liquid dispenser (Beckman Coulter).
3; Incubation; 15 min; room temperature.
4; Reagent; 4 uL; 2.5 uM Peptide 2 substrate.
5; Incubation; 1 hr; room temperature.
6; Detection; Fluorescence; WiewLux microplate reader (PerkinElmer), 525 nm excitation, 598/25 nm emission.
NOTES (numbers refer to sequence numbers above).
1. Briefly, 20 nL DMSO, positive control ZnAc (20nM final concentration), and test compounds were transferred into a 1,536-well solid bottom black plate (789176-F, Greiner One) via Echo 655 acoustic dispenser (Beckman Coulter). For primary screens, compounds were tested at 7 concentrations, 1:3 dilution points ranging from 25 uM to 34 nM. Follow-up confirmatory screens were carried out at 11 concentrations, 1:3 dilution points from 25 uM to 0.42 nM.
2. Four uL NSP2 full length enzyme mix (150 nM final concentration) in 10 mM Tris-HCl pH 8.0 with 0.01% Tween 20 assay buffer was dispensed into the plate using a BioRAPTR FRD liquid dispenser (Beckman Coulter).
3. The plate was incubated at room temperature (protected from light) for 15 min
4. Four microliter of peptide 2 substrate (2.5 uM final concentration) in assay buffer was added to the plate.
5. After 1 hour, plates were immediately read on a ViewLux high-throughput CCD imager (Exposure = 10 sec, Gain = High, Speed = Slow, Binning = 2X). The above assay was also incorporated in the NCATS HTS facility41, which allowed for robotic liquid and compound dispensing, microplate handling, and fluorescence reading.
Inglese J, Shamu CE and Guy RK, Reporting data from high throughput screening of small molecule libraries, Nature Chemical Biology, 2007, 3(8): 438-441. doi.org/10.1038/nchembio0807-438.
(In general: The purpose of a counterscreen is to sort out artefacts and off-target activity.)
Turning to `Oc1ccc(OC2CCCCO2)cc1` (centres undefined), the “activity change, negative = inhibition” value was -1.39%. In the case of `N#CSc1cc(SC#N)c(N)nc1N`, the Potency was 1.03 µM (active).

As for `C=CC(=O)c1ccc2ccccc2c1`, the Potency was 11.6 µM (active). Consider `C[C@@H]1C[C@@H](O)[C@@]23CO[C@]2(CO)C[C@@H](O)CC3[C@@]12CC(c1ccoc1)OC2=O` (some centres undefined), for which the “activity change, negative = inhibition” value was 4.95% [at 33.5 µM]. With `CCOc1ccc(N(Cc2ccccc2)C(=O)c2nc(S(C)(=O)=O)ncc2Cl)cc1`, the Potency is 14.6 µM (active).

On to `CCC(C)C(=O)OC1C(C)C2(O)C(C=C(CO)CC3(O)C(=O)C(C)=CC32)C2C(C)(C)C12OC(=O)C(C)C` (centres undefined), for which the “activity change, negative = inhibition” value was -7.57% [at 17.3 µM]. Still for that read-out and setting: under `CO[C@]1(NC(=O)CSC(F)F)C(=O)N2C(C(=O)O)=C(CSc3nnnn3CCO)CO[C@H]21` stands -12.8%. Consider `COC([CH2][Hg])CNC(=O)c1ccccc1OCC(=O)O` (centres undefined), for which the Potency is 18.3 µM (active). Consider `Cn1nnnc1Sc1ncnc2n[nH]c(-c3cccc(S(C)(=O)=O)c3)c12`, for which the Potency is 15.8 µM (active).
